Screens deposited in PubChem BioAssay by National Center for Advancing Translational Sciences (NCATS).
p53ts 32C kill: qHTS Screen for Compounds that Selectively Target Cancer Cells with p53 Mutations: Cytotoxicity of p53ts Cells at the Permissive Temperature; Potency, µM (doses to about 46.1 µM), inactives show at the highest dose activity change, negative = cytotoxicity, hits mostly cytotoxic; H1299-p53A138V at 32C, ATP luminescence viability, 24 h; 130,000 compounds, 0.93% hits; AID 924, 2007;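 note: 0% = DMSO and -100% = full killing by reference compound; nearly all actives have a fitted effect of over 55% in size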
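Cells: H1299 p53ts (A138V), 600/well, pre-incubated 16–30 h at 37C. Cpd up to 46 uM, 24 h, 32C. Readout: ATPlite luminescence, 20 min RT. Normalization: DMSO vs tamoxifen 100 uM. AC50 by Hill equation.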
Imprint erasure: qHTS Assay for Compounds that Induce Erasure of Genomic Imprints; 110,000 compounds, 0.02% hits; mouse ES Peg3-LacZ reporter, beta-gal luminescence, 40 h; Potency, µM (series often up to 60.7 µM), inactives show at the top dose activity change, positive = activation, actives largely listed as activators
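Each well holds 300 Peg3LacZ-Neo (maternal) female ES cells incubated 40 h at 37C, 5% CO2. LacZ is measured by BetaGlo luminescence, with AC50 and maximum efficacy derived from dose-response curves.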
p53ts 39C tox: qHTS Screen for Compounds that Selectively Target Cancer Cells with p53 Mutations: Cytotoxicity of p53ts Cells at the Nonpermissive Temperature | 130,000 compounds, 1.5% hits | Potency, µM (doses to about 46.1 µM), without a hit: at the top dose activity change, negative = cell killing, most hits filed as cytotoxic | H1299-p53A138V viability at 39C, ATP luminescence, 24 h; note: % is set by controls: 0 for no effect and ±100 for the full control effect; nearly all actives have a fitted effect of over 55% in size
* = called active by the depositor; ? = inconclusive; . = no result shown; ! = a repeat was not active; [ ] = another dose, or the depositor's remark. Compounds with a hit are over-represented: about 1.8% of the library has one in this group of screens. Calls come from the whole dose curve; as a rule, active = well fitted curve in the direction sought with a large enough effect; inconclusive = small, poorly fitted or top-dose-only effect, or another doubt; inactive = no such curve, though single readings can be large; an effect the other way counts as inactive or inconclusive. Potency is the fitted concentration of half-maximal effect.

SMILES | p53ts 32C kill | Imprint erasure | p53ts 39C tox
COc1ccc(C2C(C(N)=O)=C(C)Nc3nc(CCCO)nn32)c(OC)c1 (stereo not drawn) | -3% | -9%[10.9 µM] | 9%
COc1ccc2oc(=O)c(-c3nc4ccc(C)cc4[nH]3)cc2c1 | -15% | -17%[10.9 µM] | ?
COc1ccc(N2CCN(C(=O)CCn3nc(C)c(S(=O)(=O)N4CCCC4)c3C)CC2)cc1 | -5% | 16%[10.9 µM] | -21%
C[C@H](Cc1ccc(O)c(O)c1)[C@@H](C)Cc1ccc(O)c(O)c1 | ? | 17% | 20µM*
C[C@@H]1NC(=O)C/C=C\[C@@H](C)[C@@H]2C=C[C@H](O)[C@@H](COC(=O)[C@H](C)NC(=O)C/C=C\[C@@H](C)[C@@H]3C=C[C@H](O)[C@@H](COC1=O)O3)O2 | 8%[9.22 µM] | . | 1%[9.22 µM]
CCCCN(C)S(=O)(=O)c1ccc(C(=O)Nc2nnc(CSC)o2)cc1 | -21% | -24% | 10µM*
NC(=O)C/C=C\CC(N)=O | -4%[9.22 µM] | -1%[10.9 µM] | -1%[9.22 µM]
CNC(=O)CCc1nc(-c2ccc(C(C)(C)C)cc2)no1 | 13µM* | -26% | ?
Cc1ccc(-c2ccc(=O)n(CC(=O)Nc3ccc(C)cc3Cl)n2)cc1 | -6% | -9%[10.9 µM] | ?
CCn1c(=O)cc(C(=O)OC)sc1=Nc1ccc(F)c(F)c1 | 20µM* | -39% | 17%
CCc1ccc(-n2c(SCc3ccccc3C)nc3[nH]ncc3c2=O)cc1 | ? | -12%[10.9 µM] | 25µM*
CCCCOc1ccc(C(=O)Nc2cccc(C)n2)cc1 | 13µM* | 3% | 16µM*
CCC(=O)N1c2ccccc2CC1C(=O)NCc1ccc(OC(C)C)cc1 (stereo not drawn) | 1% | 8%[10.9 µM] | -20%
Cc1cccc(-n2ncc3c(NC4CCCC4)ncnc32)c1 | 13µM* | 19%[10.9 µM] | 7.9µM*
COC(=O)c1cccc(NC(=O)c2cccc(OC)c2)c1 | ? | -86% | ?
CCOc1ccccc1-c1nc(Cn2c(=O)cc(C)c3c(C)nn(-c4ccccc4)c32)c(C)o1 | 10% | 9%[10.9 µM] | -10%
CCOC(=O)c1noc2ncnc(N3CCN(c4ccccc4OC)CC3)c12 | 2% | -4%[10.9 µM] | 13%
COc1ccc(-c2nnn3c2nc(NCCc2ccc(OC)c(OC)c2)c2ccccc23)cc1 | -3% | -15%[10.9 µM] | -18%
CCn1ccc2cc(S(=O)(=O)N3CCCN(C(=O)Nc4cc(Cl)ccc4C)CC3)ccc21 | 5% | -7%[10.9 µM] | -4%
O=C(Nc1ccccc1)NC1CCS(=O)(=O)C1 (stereo not drawn) | 0% | . | 7%
COc1ccc(-c2nnc(-c3ccc(N)cc3)o2)cc1 | ? | -49% | ?
C/C(CC(O)c1ccc2ccccc2n1)=N/O (stereo not drawn) | -16% | -22% | -7%
Oc1[nH]c2ccccc2c1C=Nc1ccc2c(c1)OCCO2 | ? | -75% | 13µM*
CCOc1ccc(N2CC(NC(=O)CCc3ccccc3)CC2=O)cc1 (stereo not drawn) | -3% | -2%[10.9 µM] | -2%
NC(=O)Nc1nc2ccccc2[nH]1 | 10%[1.84 µM] | 4% | 6%
SMILES | p53ts 32C kill | Imprint erasure | p53ts 39C tox
CCOC(=O)c1ccc(N2C(=O)c3n[nH]c(-c4cccs4)c3C2c2cccc(O)c2)cc1 (stereo not drawn) | ? | -14%[10.9 µM] | ?
Cc1cccc(-n2ncc3c(NC4CCCCC4)ncnc32)c1 | 10µM* | -18% | 16µM*
COc1cc(C(=O)Oc2c(CN3CCOCC3)cc(Cl)c3cccnc23)cc(OC)c1OC | ? | -35% | 13µM*
Cc1ccc(Cl)cc1-n1ncc2c(N3CCCCCC3)ncnc21 | -10% | -15%[10.9 µM] | ?
CCn1cc(/C=C(\NC(=O)c2cc(OC)c(OC)c(OC)c2)C(=O)NCCCn2ccnc2)c2ccccc21 | -6% | -5%[10.9 µM] | 21%
CSc1ccc2c(c1)N(CC[C@H]1CCCCN1C)c1ccccc1S2 | . | -16%[16.8 µM] | 13µM*!
CO[C@H]1COC(=O)[C@H](C)NC(=O)C/C=C\[C@@H](C)[C@@H](NS(=O)(=O)c2ccc(C)cc2)COC(=O)[C@H](OCc2ccccc2)/C=C\[C@@H]1C | 11%[9.22 µM] | . | 11%[9.22 µM]
CCCN1C(=O)c2ccccc2NC1c1cc(OC)c(OC)c(OC)c1 (stereo not drawn) | ? | . | 4%
Nc1nnc(-c2ccccc2)c(-c2ccccc2)n1 | -12% | -8% | -3%
CN1CC(=O)N(CC(=O)Nc2cccc(C#N)c2)c2ccccc2C1=O | 6% | -4%[10.9 µM] | -23%
CCOC(=O)c1ccc(NC(=O)c2sc3ccccc3c2Cl)cc1 | 0% | -14%[10.9 µM] | -23%
NC(N)=N/N=C\c1ccc(O)c(C(=O)O)c1 | 2%[9.22 µM] | -11%[10.9 µM] | -2%[9.22 µM]
CC(C)C(=O)NC(c1ccco1)c1ccc2cccnc2c1O (stereo not drawn) | -19% | -31% | 4µM*
CCOc1cccc2cc(-c3nc4ccc(C(=O)O)cc4[nH]3)c(=O)oc12 | ? | -77%[10.9 µM] | 16µM*
NC(=O)C1(N2CCCCC2)CCN(C(=O)Nc2ccc(F)cc2)CC1 | 9% | 2%[10.9 µM] | 7%
CCN(CCCNC(=O)c1cc2cc3ccc(OC)cc3nc2s1)c1cccc(C)c1 | ? | 1%[10.9 µM] | 13µM*
CCN1c2ccccc2NC2N=C(OC)C(c3ccccc3)C21 (stereo not drawn) | ? | -25% | 13µM*
Cc1ccc(-c2nnn(CC(=O)N3c4ccccc4CCc4ccccc43)n2)cc1 | 4% | . | -1%
CCOc1ccc(NC(=O)CSc2oc(-c3ccc(C)cc3)nc2S(=O)(=O)c2ccc(C)cc2)cc1 | 13µM* | -41%[10.9 µM] | 0.79µM*
Cc1ccc(Nc2nc(N)nc(CSc3nncn3C)n2)cc1 | ? | . | 13µM*
O=C(O)[C@H](Cc1cc(I)c(O)c(I)c1)C1CCCCC1 | 3%[9.22 µM] | -7%[10.9 µM] | -9%[9.22 µM]
Cc1ccc(NC(=O)CCSc2nc(-c3ccc4c(c3)OCO4)cc(C(F)(F)F)n2)cc1 | -7% | -6%[10.9 µM] | 8%
COC(=O)c1ccc(OCC(=O)c2ccc(O)cc2O)cc1 | 13µM* | -59% | 13µM*
O=C(O)[C@@H]1CCCN[C@H]1C(=O)O | -6% | . | 11%
CC1CCCCN1CCNC(=O)c1ccc(Cn2c(SCc3ccccc3)nc3cccnc32)cc1 (stereo not drawn) | 10µM* | -14%[10.9 µM] | 10µM*
SMILES | p53ts 32C kill | Imprint erasure | p53ts 39C tox
C/C(=N\Nc1nc2ccccc2[nH]1)c1cc2ccccc2o1 | 16µM* | . | 13µM*
CC1OC(OC2CCC3(C)C(CCC4C3CC(O)C3(C)C(C5=CC(=O)OC5)CCC43O)C2)CC(O)C1OC1CC(O)C(OC2CC(O)C(OC3OC(CO)C(O)C(O)C3O)C(C)O2)C(C)O1 (stereo not drawn) | . | 7% | .
CCCc1cnc2c(c1SCC(=O)Nc1ccccc1F)c(=O)n(C)c(=O)n2C | -8% | 4%[10.9 µM] | 5%
COc1ccc(-c2nnc(NC(=O)c3ccc(S(=O)(=O)N4CCc5ccccc5C4)cc3)o2)cc1 | -18% | -7% | ?
Cc1ccc(OCCn2c(C3CC(=O)N(Cc4ccc(F)cc4)C3)nc3ccccc32)c(C)c1 (stereo not drawn) | 1% | -15%[10.9 µM] | -1%
CCN(CCCNC(=O)c1cc2cc3ccc(OC)cc3nc2s1)c1ccccc1 | -20% | -6%[10.9 µM] | ?
Nn1c(COc2ccccc2)nnc1SCc1cc(=O)[nH]c2ccccc12 | 6% | 6% | 8%
COC(=O)c1ccc(CSc2nc3ccncc3n2Cc2ccc(F)cc2)cc1 | -7% | -11%[10.9 µM] | -21%
CC(=O)[C@H]1CC[C@@H]2[C@H]3CC=C4C[C@@H](O)CC[C@]4(C)[C@H]3CC[C@]12C | -5%[20.6 µM] | -5%[16.8 µM] | 1%[20.6 µM]
CCCCCCCCCCCCCCCC(=O)NCCc1ccc(O)c(O)c1 | 13% | -21% | -15%
